{"source": "PubChem BioAssay"}
{"experiment": "probe aLefty1 binding on compound microarray – biochemical, small-molecule microarray, 635/667 nm fluorescence, primary screen (AID 1153);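 note: score merges spot fluorescence with signal-to-noise ratio from the scanned slide images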", "conditions": "higher = more signal"}
{"smiles": "C=CCN1C(=O)[C@]2(O[C@H](CCO)[C@@H]([Si](C)(C)c3ccc(OC)cc3)[C@@H]2C)c2cc(N3C(=O)c4cccc5cccc3c45)ccc21", "composite z-score": 0.178}
{"smiles": "C[N+](C)(C)CCCCNC(=O)[C@H]1C[C@H]2C(=O)N[C@@H](Cc3ccccc3)C(=O)N2[C@H]1c1ccc(O)cc1", "composite z-score": -0.142}
{"smiles": "COC(=O)[C@@]1(Cc2ccc(F)cc2)[C@H]2c3cc(C(=O)N4CCCC4)n(Cc4cc(C)n(C)n4)c3C[C@H]2CN1C(=O)c1ccccc1", "composite z-score": 0.291}
{"smiles": "Cc1ccc(S[C@]2(C(=O)NCC(F)(F)F)CC(=O)N(C(C)C)[C@@H]2c2ccc(CO)cc2I)cc1", "composite z-score": 0.108}
{"smiles": "CO[C@H]1O[C@H](CO)[C@@H](OC(=O)Nc2ccc(Br)cc2)[C@H](OC(=O)c2cc3ccccc3[nH]2)[C@H]1OC(=O)c1cc2ccccc2[nH]1", "composite z-score": 0.12}
{"smiles": "COc1ccc(CCNC(=O)[C@@]2(Sc3ccc(C)cc3)CC(=O)N(C3CCCCC3)[C@@H]2c2ccc(CO)cc2I)cc1", "composite z-score": 0.0889}
{"smiles": "CC(C)c1ccc(NN2C(C(O)c3cc(C(F)(F)F)cc(C(F)(F)F)c3)C=CC3C(=O)N(c4ccccc4)C(=O)C32)cc1", "note": "(stereo not given)", "composite z-score": -0.101}
{"smiles": "COc1ccc([C@H]2OC[C@@H]3CC4(CC=CC4)C(=O)N32)cc1", "composite z-score": 0.0406}
{"smiles": "CN1C(=O)C2C=CC(C(O)C3CC=CCC3)N(NC(=O)OC(C)(C)C)C2C1=O", "note": "(stereo not given)", "composite z-score": -0.168}
{"smiles": "N#Cc1ccc(NN2C(C(O)c3c(F)cccc3Cl)C=CC3C(=O)N(c4ccccc4)C(=O)C32)cc1", "note": "(stereo not given)", "composite z-score": 0.192}
{"smiles": "CCOC(=O)C1=CCC(c2ccccc2)N(S(=O)(=O)CC[Si](C)(C)C)C1", "note": "(stereo not given)", "composite z-score": -0.147}
{"smiles": "O=C1OCCC/C=C\\[C@H]2OC34C=CCN(CCN5CCOCC5)C(=O)[C@H]3N(CCCO)C(=O)[C@@H]4C12", "note": "(stereo not given in full)", "composite z-score": -0.284}
{"smiles": "COc1cc2c(cc1O)C=[N+](Cc1cccc(OC(F)(F)F)c1)CC2", "composite z-score": -0.464}
{"smiles": "COc1ccc(C(=O)Nc2cccc(CN3C(=O)[C@]4(O[C@H](CCO)[C@@H]([Si](C)(C)c5ccc(OC)cc5)[C@@H]4C)c4ccccc43)c2)cc1", "composite z-score": 0.0698}
{"smiles": "CCCCCN1CC=CC23O[C@@H]4/C=C\\CCCOC(=O)C4[C@H]2C(=O)N(C(CO)C(C)C)[C@@H]3C1=O", "note": "(stereo not given in full)", "composite z-score": -0.113}
{"smiles": "O=C1O[C@H](c2ccccc2)[C@H](c2ccccc2)N2[C@H]1[C@@H](C(=O)NC[C@H](O)c1ccccc1)[C@]1(C(=O)Nc3ccccc31)[C@H]2c1ccc(OCCO)cc1", "composite z-score": 0.159}
{"smiles": "CCOC(=O)[C@H]1CC=C2CC1C(=O)N1CCC[C@@H]1[C@@H]2O[Si](C)(C)C(C)(C)C", "note": "(stereo not given in full)", "composite z-score": -0.471}
{"smiles": "CCN(CC)c1ccc(N2CC=CC34O[C@@H]5/C=C\\CCCOC(=O)C5[C@H]3C(=O)N(CCO)[C@@H]4C2=O)cc1", "note": "(stereo not given in full)", "composite z-score": 0.0999}
{"smiles": "COCCOC(=O)N1C(=O)[C@@]2(c3cc(C#CC4=CCCCC4)ccc31)[C@H](C(=O)Nc1nc3ccccc3s1)[C@H]1C(=O)O[C@H](c3ccccc3)[C@H](c3ccccc3)N1[C@@H]2c1ccc(OCCO)cc1", "composite z-score": -0.333}
{"smiles": "CN1C(=O)C2C=CC(C(O)c3ccc(I)cc3)N(N3CCCCC3)C2C1=O", "note": "(stereo not given)", "composite z-score": 0.699}
{"smiles": "CC1CC/C=C\\[C@H]2OC34C=CCN(c5ccc(Cl)cc5)C(=O)[C@H]3N(CCO)C(=O)[C@]4(C)C2C(=O)O1", "note": "(stereo not given in full)", "composite z-score": -0.485}
{"smiles": "COCCOC(=O)N1C(=O)[C@@]2(c3cc(C#Cc4ccc(OC)cc4)ccc31)[C@H](c1ccc(O)cc1)N1[C@H](c3ccccc3)[C@H](c3ccccc3)OC(=O)[C@H]1[C@@H]2C(=O)NC[C@H](O)c1ccccc1", "composite z-score": 0.176}
{"smiles": "COc1ccc([Si](C)(C)[C@H]2[C@H](CCn3cc([C@H](O)c4ccccc4)nn3)O[C@@]3(C(=O)N(Cc4cccc(N5CCOC5=O)c4)c4ccccc43)[C@@H]2C)cc1", "composite z-score": -0.249}
{"smiles": "CN1C(=O)C2C=CC(C(O)C3=C[C@H]4C[C@@H](C3)C4(C)C)N(Nc3ccccc3)C2C1=O", "note": "(stereo not given in full)", "composite z-score": 0.202}
{"smiles": "CC(=O)NCCCC[C@@H]1NC(=O)[C@@H]2C[C@H](C(=O)NCCCCN(C)C)[C@H](c3cccc(OCCO)c3)N2C1=O", "composite z-score": -0.243}
{"smiles": "COc1ccc(CCNC(=O)[C@@]2(C)c3ccccc3C(=O)N(Cc3cc(F)cc(C(F)(F)F)c3)[C@H]2c2ccc(CO)cc2)cc1", "composite z-score": -0.045}
{"smiles": "C=CCOC(=O)[C@H]1[C@@H]2C(=O)O[C@@H](c3ccccc3)[C@@H](c3ccccc3)N2[C@@H](c2ccc(OCCOC(=O)[C@@H]3C[C@@H]4C(=O)N[C@@H](CCCC[N+](C)(C)C)C(=O)N4[C@@H]3c3ccc(O)cc3)cc2)[C@]12C(=O)Nc1ccccc12", "composite z-score": 0.0104}
{"smiles": "O=C1OCCC/C=C\\[C@H]2OC34C=CCN(Cc5ccccc5)C(=O)[C@H]3N(CCCCCCO)C(=O)[C@@H]4C12", "note": "(stereo not given in full)", "composite z-score": -0.0576}
{"smiles": "C=C(CCCC)C(=O)CC[C@H](OC(C)=O)c1cccc(OCCO)c1", "composite z-score": -0.263}
{"smiles": "CC(C)N1C(=O)[C@@]2(Cc3ccccc31)c1ccccc1C(=O)N(C1CCCCC1)[C@H]2c1ccc(CO)cc1", "composite z-score": -0.101}
{"smiles": "COCCOC(=O)N1C(=O)[C@@]2(c3cc(C#CC4(O)CCCCCC4)ccc31)[C@H](c1ccc(O)cc1)N1[C@H](c3ccccc3)[C@H](c3ccccc3)OC(=O)[C@H]1[C@@H]2C(=O)Nc1nc2ccccc2s1", "composite z-score": 1.76}
{"smiles": "O=C1O[C@@H](c2ccccc2)[C@@H](c2ccccc2)N2[C@@H](c3ccccc3OCCO)[C@]3(C(=O)Nc4ccc(C#CC5=CCCCC5)cc43)[C@@H](C(=O)Nc3nc4ccccc4s3)[C@H]12", "composite z-score": 0.293}
{"smiles": "C=CCOC(=O)[C@@H]1[C@H]2C(=O)O[C@H](c3ccccc3)[C@H](c3ccccc3)N2[C@H](c2ccc(OCCOC(=O)[C@@H]3C[C@@H]4C(=O)N5CCC[C@H]5C(=O)N4[C@@H]3c3ccc(O)cc3)cc2)[C@@]12C(=O)Nc1ccc(I)cc12", "composite z-score": 0.365}
{"smiles": "C=CCNC(=O)[C@H]1[C@@H]2C(=O)O[C@@H](c3ccccc3)[C@@H](c3ccccc3)N2[C@@H](c2ccc(OCCO)cc2)[C@]12C(=O)N(C(=O)OCCOC)c1ccccc12", "composite z-score": 0.378}
{"smiles": "COc1ccc(C(=O)O[C@H]2CC[C@]3(C)C4=C(CCC3C2(C)C)[C@]2(C)CC[C@H]([C@H](C)CCCC(C)C)[C@@]2(C)CC4)cc1", "note": "(stereo not given in full)", "composite z-score": -0.192}
